Cav3 T inh – human Cav3.2 channel inhibition, primary screen; O95180; Cav3.2-expressing cells, Fluo-4 calcium fluorescence FDSS; hits give low values; B-score at 10 µM; actives 4% (n = 100,000); AID 449739;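 active means single-dose well whose peak fluorescence ratio is a statistical outlier from its plate by either plate-standardised score or position-corrected B-score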
DAT uptake mod – human DAT dopamine uptake with cocaine, either direction; Q01959; LLC-PK1 hDAT cells, [14C]-dopamine uptake with cocaine IC80; actives deviate in either direction; B-score at 10 µM; actives 1.3% (n = 110,000);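 active means Z score or B-score, a plate-position-corrected score, falls beyond the plate's 99.7% confidence bounds, in either direction; inactive means both scores lie inside the 99.7% bounds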;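 further: scored against the spread of the other compound wells on the same plate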
PostGolgi ctrl – yeast control strain growth, post-Golgi counter-screen. efflux-deficient yeast background strain, growth absorbance A615, 16 h. inhibition, % at 10 µM. actives 5% (n = 98,000). AID 738
D1 allo mod – allosterically modulates the human D1 dopamine receptor | P21728 | HEK293 D1, CRE-luciferase, dopamine EC30 potentiation; actives deviate in either direction | B-score at 10 µM | actives 5.9% (n = 58,000) | AID 641;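 active means luminescence count or its row- and column-corrected plate score outside the 99.7% band of the plate's sample wells, on either side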
PostGolgi yeast – growth inhibition of a yeast mutant, post-Golgi transport screen. post-Golgi transport phenotypic cell assay. inhibition, % at 10 µM. actives 0.9% (n = 98,000). AID 739;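 further: yeast cells grown in 1536-well plates; yeast grown about 18 h at 30C before absorbance read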
PLAP act – human PLAP activation; AID 696; purified PLAP enzyme, luminescent substrate read-out; hits give high values; activation fold at 20 µM; actives 1.2% (n = 96,000); P05187; in the data active means activation fold above about 2
Target sequence (P05187 whole entry, looked up): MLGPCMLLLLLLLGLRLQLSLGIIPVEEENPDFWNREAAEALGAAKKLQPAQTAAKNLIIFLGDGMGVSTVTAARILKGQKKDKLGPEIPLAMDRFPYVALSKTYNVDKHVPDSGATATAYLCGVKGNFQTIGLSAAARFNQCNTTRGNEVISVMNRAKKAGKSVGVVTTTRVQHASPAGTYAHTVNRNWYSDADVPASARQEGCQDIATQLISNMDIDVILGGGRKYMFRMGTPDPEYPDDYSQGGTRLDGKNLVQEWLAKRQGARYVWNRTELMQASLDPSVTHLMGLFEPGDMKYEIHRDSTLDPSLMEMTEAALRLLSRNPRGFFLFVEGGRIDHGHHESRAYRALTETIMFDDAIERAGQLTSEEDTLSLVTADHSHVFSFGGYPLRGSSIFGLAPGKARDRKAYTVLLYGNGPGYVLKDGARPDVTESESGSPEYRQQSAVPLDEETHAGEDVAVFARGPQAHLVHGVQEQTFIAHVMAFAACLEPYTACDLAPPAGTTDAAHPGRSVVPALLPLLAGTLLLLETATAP
D1 mod confirm – confirmation of human D1 dopamine receptor allosteric modulators; AID 642; HEK293 D1 CRE-luciferase, dopamine EC30 potentiation; hits give high values; shares compounds with D1 allo mod; luminescence at 10 µM; actives 88% (n = 2,200);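 active means luminescence in either of two replicates above the same-plate mean plus 3 SD of the low-dose dopamine control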
D1 no dopamine – secondary test of D1 modulators: activity without dopamine; shares compounds with D1 allo mod; HEK293 D1 CRE-luciferase, luminescence, no dopamine; hits give high values; luminescence at 10 µM; actives 0.8% (n = 1,900); AID 646; in the data active means luminescence above about 3900
Isoprot counter – alters isoproterenol CRE-luciferase response in HEK293 cells; AID 647; actives 63% (n = 2,200); HEK293 D1 CRE-luciferase, isoproterenol EC30 counter-screen; shares compounds with D1 allo mod; calls only at 10 µM;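 active means luminescence in either replicate above plate mean of wells with a partly effective reference agonist dose plus 3 SD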;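 further: isoproterenol raises cAMP through native beta-adrenoceptor Gs so signal bypasses D1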
* = called active by the depositor; i = inactive; / = not tested or not shown; + = active, no number. Only some compounds are listed: those with a hit (about 12% of all), similar ones and a draw of the others. Unless noted, no stated cut-off is given here; in the data, active means inhibition above about 30%; inactive means the rest.

SMILES	Cav3 T inh	DAT uptake mod	PostGolgi ctrl	D1 allo mod	PostGolgi yeast	PLAP act	D1 mod confirm	D1 no dopamine	Isoprot counter
Cc1ccc(CN2C(=O)CCC2C(=O)NC(C)C)cc1 (stereo not drawn)	0.36	-1.6	9	0.029	0	1.1	/	/	/
CCOC(=O)c1cnc2c(-c3ccc(Cl)cc3)c(C)nn2c1N	-0.71	-0.23	/	/	/	/	/	/	/
Cc1ccc(C(C(=O)NC2CCCCC2)N(Cc2cccnc2)C(=O)C2COc3ccccc3O2)o1 (stereo not drawn)	-2.8	-0.89	14	-0.63	3	1.5	/	/	/
Cc1ccc2c(c1)c(-c1ccccc1)nc1nncn12	2.4	-0.77	7	9.1*	-5	0.8	13296*	1752	+
Cc1cc(NC(=O)CN2CCN(c3ccccc3F)CC2)nc2c1c(=O)oc1ccccc12	/	/	/	0.54	/	/	/	/	/
O=C1CCSc2ccc(Cl)cc2N1Cc1ccc(Cl)cc1	-4.5	-0.00068	27	/	1	0.9	/	/	/
O=C(Nc1ccccc1)C1C2CCC3C(CCC21)C3(Cl)Cl (stereo not drawn)	-2.5	-1	24	/	4	1.1	/	/	/
COc1cccc(NC(=O)CCN2CCN(c3ccccc3F)CC2)c1	-0.96	0.0096	12	-0.19	0	0.8	/	/	/
CCCn1c(=NC(=O)c2ccco2)c(C(=O)OCC)cc2c(=O)n3ccccc3nc21	1.1	0.18	5	6.1*	6	1.2	16752*	1572	i
C=CCN=C(NC#N)SCc1ccccc1Cl	0.067	-0.58	-6	7.4*	1	0.8	8148*	/	i
CC1(C)Cc2c(C#N)c(N3CCCC3)nc(-c3ccco3)c2CO1	-1.7	0.58	22	5.3*	0	1.5	9980*	1576	i
O=C(Oc1ccc2ccc(=O)oc2c1)N1CCOCC1	/	/	10	3.1*	5	1	5096	1644	i
CC(=O)N1CCN(CCN=CC2=C(O)CC(c3ccc(Cl)cc3)CC2=O)CC1 (stereo not drawn)	0.15	-0.013	17	0.042	17	1.7	/	/	/
CCOC(=O)c1oc2ccccc2c1NC(=O)c1cccc(OC)c1OC	-2.1	-0.16	46*	16*	15	1.6	20936*	1800	+
COc1ccc2cc(CN(Cc3ccco3)Cc3nnnn3C3CCCCC3)c(=O)[nH]c2c1	-1.4	1.3	9	1	-5	1.5	/	/	/
CC1(C)Cc2c(C#N)c(N)sc(=S)c2CO1	/	-1.7	-1	9.1*	-5	1.1	17212*	1388	+
CCc1cc(C(=O)Cc2ccc(F)cc2)c(O)cc1O	/	/	/	-0.066	/	/	/	/	/
Cn1c(Cc2ccccc2)nnc1SCC(=O)NC1CCCCC1	0.29	0.044	-3	0.015	-2	1	/	/	/
c1ccn(-c2ncnc3sc4c(c23)CCCC4)c1	-0.035	0.7	16	7.6*	17	1	13568*	/	+
Cc1ccc(S(=O)(=O)c2cc3c(=O)n4ccccc4nc3n(C)c2=N)cc1	/	/	32*	5.3*	2	1	13268*	1724	+
CC(=O)NCCn1c(SCc2cc(=O)n3cc(Cl)ccc3n2)nc2ccccc2c1=O	1.4	1.4	-1	3.7*	-2	1.1	8148*	1496	+
O=c1c(/C=N/O)c(Nc2ccccc2)nc2ccccn12	-1.8	-1.1	9	4.2*	-1	0.8	9580*	1768	+
Cc1ccc(S(=O)(=O)Cn2nnnc2C(CC(C)C)N2CCN(c3ccccc3)CC2)cc1 (stereo not drawn)	-0.76	1	/	/	/	/	/	/	/
COc1cc2cc(C(c3nnnn3C(C)(C)C)N3CCC(C)CC3)c(=O)[nH]c2cc1OC (stereo not drawn)	0.19	-0.41	-5	/	21	1.5	/	/	/
CC1=CC(C)(C)N2C(=O)C3(C(C#N)=C(N)OC4=C3C(=O)CC(C)(C)C4)c3cccc1c32 (stereo not drawn)	-0.32	1.5	8	2.7	2	1.1	/	/	/

Screening data deposited in PubChem BioAssay by several laboratories.
